Hits are enriched below; roughly 10% of the tested compounds scored in any of these assays.
GPT2 inh: Primary qHTS assay for inhibitors of Glutamate pyruvate transaminase 2 (GPT2) | Potency, µM (titrated, usually from 57.7 µM), without a hit: at the highest dose activity change, negative = inhibition, hits mostly inhibitors | Recombinant GPT2, coupled pyruvate oxidase/HRP Amplex Red fluorescence | hit rate 0.25% among 100,000 | Alanine aminotransferase 2 (Homo sapiens), Q8TD30 | AID 1671188, 2021; also: % is scaled to controls: 0 for no effect and ±100 for the full control effect; nearly all actives have a fitted effect of over 60% in size
Target sequence (Q8TD30 whole entry, looked up): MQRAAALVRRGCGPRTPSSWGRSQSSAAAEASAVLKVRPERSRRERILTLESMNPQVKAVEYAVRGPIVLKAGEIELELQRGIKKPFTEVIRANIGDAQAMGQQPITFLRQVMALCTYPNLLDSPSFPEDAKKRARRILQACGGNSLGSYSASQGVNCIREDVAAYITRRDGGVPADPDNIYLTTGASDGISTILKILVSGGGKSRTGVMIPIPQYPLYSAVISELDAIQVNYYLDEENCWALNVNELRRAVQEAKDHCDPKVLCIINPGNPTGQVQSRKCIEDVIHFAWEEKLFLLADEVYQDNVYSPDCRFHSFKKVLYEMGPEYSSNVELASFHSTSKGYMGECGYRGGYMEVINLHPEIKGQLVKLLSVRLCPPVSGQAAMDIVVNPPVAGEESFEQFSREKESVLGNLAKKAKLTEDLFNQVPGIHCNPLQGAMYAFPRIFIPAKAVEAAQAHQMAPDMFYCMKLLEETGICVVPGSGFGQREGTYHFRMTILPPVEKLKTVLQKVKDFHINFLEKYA
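Inhibition is scored from Amplex Red fluorescence generated when pyruvate oxidase and HRP act on pyruvate released by GPT2. Reactions contain 10ng/uL enzyme, 250uM a-KG and 2mM L-alanine and run 30 min at room temperature.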
HEK cytotox: Cytotoxic Profiling in HEK 293 Cell Line of Diverse Libraries Using Quantitative High-Throughput Screening | AID 1345083, 2018 | HEK 293 viability, ATP luminescence (CellTiter-Glo), 48-72 h | Potency, µM (series often up to 115 µM), without a hit: at the highest dose activity change, negative = cytotoxicity, usual class: inhibitors | hit rate 6.6% among 94,000; also: % is scaled to controls: 0 for no effect and ±100 for the full control effect; nearly all actives have a fitted effect of over 60% in size
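250 HEK 293 cells/well; compound by pintool; incubated 48 or 72 hr at 37 degree Celsius; CellTiter-Glo added, 10 min RT, luminescence imaged.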
FLuc inh-1: Firefly luciferase inhibition profiling of diverse chemical library using quantitative high-throughput screening. hit rate 2.5% among 76,000. purified P. pyralis luciferase, luminescence, biochemical. Luciferin 4-monooxygenase (Photinus pyralis), P08659. AID 1347043, 2019. Potency, µM (titrated, usually from 115 µM), most hits filed as inhibitors; also: % is scaled to controls: 0 for no effect and ±100 for the full control effect; nearly all actives have a fitted effect of over 65% in size
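Luminescence read by CCD imager after adding enzyme (10nM final) to wells holding compound, titrated in qHTS. Substrates 10uM each D-luciferin and ATP; buffer 50mM Tris acetate pH 7.5, 10mM Mg acetate, Tween-20, BSA.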
NIH3T3 tox: Cytotoxic Profiling in NIH 3T3 Cell Line of Diverse Libraries Using Quantitative High-Throughput Screening; NIH 3T3 viability, CellTiter-Glo ATP luminescence, 48-72 h; Potency, µM (series often up to 96.7 µM), inactives show at the top dose activity change, negative = cytotoxicity, actives largely listed as inhibitors; hit rate 4.3% among 94,000; also: % is scaled to controls: 0 for no effect and ±100 for the full control effect; nearly all actives have a fitted effect of over 55% in size
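NIH 3T3 cells at 400 cells/well received 23 nL of compound by pintool and were incubated 48 or 72 h at 37 °C. Viability was read as ATP-coupled CellTiter-Glo luminescence.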
NPR1 antag: Natriuretic polypeptide receptor (hNpr1) antagonism - Primary qHTS; Atrial natriuretic peptide receptor 1 (Homo sapiens), P16066; HEK293 hNpr1 GloSensor cGMP, ANP-stimulated luminescence; Potency, µM (titrated, usually from 46.3 µM), without a hit: at the top dose activity change, negative = inhibition, hits mostly inhibitors; hit rate 1.6% among 76,000; AID 1347048, 2019; calls by dose curve; also: % is scaled to controls: 0 for no effect and ±100 for the full control effect; nearly all actives have a fitted effect of over 60% in size
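HEK293 cells stably expressing human Npr1 and cGMP GloSensor pGS-40F, loaded 2 h with 2% GloSensor reagent, given compound 30 min at room temperature. Luminescence read before and 20 min after 0.1 nM hNppA.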
FLuc SDR no ATP: Firefly luciferase (FLuc-C-HiBiT) SDR gain of signal screen - without ATP | shares compounds with FLuc inh-1 | Purified FLuc-C-HiBiT, Nano-Glo HiBiT luminescence, no ATP | Potency, µM (doses to about 32.7 µM), without a hit: at the highest dose activation (signal gain), most hits filed as activators | hit rate 7.8% among 1,300; also: nearly all actives have a fitted effect of over 55% in size
FLuc SDR ATP: Firefly luciferase (FLuc-C-HiBiT) SDR gain of signal screen - plus ATP | shares compounds with FLuc inh-1 | purified FLuc-C-HiBiT + ATP, HiBiT complementation luminescence | Potency, µM (highest dose often 32.7 µM), for inactives: at the highest dose activation (gain of signal), most hits filed as activators | hit rate 8.7% among 1,300 | AID 1963319, 2024;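 also: signal reports ligand binding via conformational change of the enzyme rather than luciferase catalysis; % of control where 0% means no effect; nearly all actives have a fitted effect of over 55% in size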
FLuc inh-2: Firefly luciferase (FLuc-C-HiBiT) enzymatic inhibition screen - Functional assay; shares compounds with FLuc inh-1; purified FLuc-C-HiBiT enzyme, luciferin luminescence; Potency, µM (titrated, usually from 32.7 µM), for inactives: top-dose activity change, negative = inhibition, actives largely listed as inhibitors; hit rate 42% among 1,300; also: % is scaled to controls: 0 for no effect and ±100 for the full control effect; nearly all actives have a fitted effect of over 70% in size
The depositor's hits bear a star; i = inactive; ? = inconclusive; / = no result shown; [ ] = remark or other dose. Unless noted, calls follow the shape of the dose curve; as a rule, active = well fitted curve in the direction sought with a large enough effect; inconclusive = small, poorly fitted or top-dose-only effect, or another doubt; inactive = no such curve, though single readings can be large; an effect the other way counts as inactive or inconclusive. Potency is read from the fitted curve at half-maximal effect.

SMILES	GPT2 inh	HEK cytotox	FLuc inh-1	NIH3T3 tox	NPR1 antag	FLuc SDR no ATP	FLuc SDR ATP	FLuc inh-2
Clc1ccc(OCc2nc3ccccc3n2Cc2ccccc2)c(Cl)c1	/	/	/	/	/	15%	11%	?
Cc1ccc(CC(=O)N2CCN(C(=O)c3nnn4c3COC(c3ccccc3)C4)CC2)cc1 (configuration not stated)	3%	-25%	i	-14%	-14%	/	/	/
c1ccc2[nH]c([C@H]3CCN(CC4CCCCC4)C3)nc2c1	4%[88.5 µM]	?	?	?	-8%[70.6 µM]	/	/	/
COc1cccc(-c2c(C(=O)Nc3ccc(C)cc3)nc3sccn23)c1	2%	?	/	-23%	/	/	/	/
C[C@H](C(=O)NCCN1CCOCC1)C1CC[C@@]2(C)Cc3sc(CSc4ccccc4)nc3[C@@H](C)[C@@H]2[C@H]1O (some centres not stated)	5%	40µM*	11µM*	?	10µM*	12%	11%	?
COc1cccc(-c2cn3cc(C(=O)NCC(C)C)nc3s2)c1	?	22µM*	/	?	/	/	/	/
CN(C)c1ccc(-c2nc3ccccn3c2Nc2ccc3c(c2)OCCO3)cc1	/	/	/	/	/	19%	13%	11µM*
CCc1ccc2oc(-c3ccc(NC(=O)c4ccc(OC)c(Br)c4)cc3)nc2c1	/	/	/	/	/	12%	8%	-12%
O=C(Nc1ccc2c(c1)OCCO2)C1CN(S(=O)(=O)C2CC2)CC12CCCCC2 (configuration not stated)	i	?	1.1µM*	-22%	?	?	?	4.4µM*
O=C(c1nc(-c2cccc(C(F)(F)F)c2)c2cnccn12)N1CCN(c2ncccn2)CC1	i	-3%	i	-7%	19%	/	/	/
NC(=O)Cc1c[nH]c2ncc(-c3ccccc3F)cc12	?	-28%[230 µM]	i	?	-13%[70.6 µM]	/	/	/
C=CCN1C[C@H]2COc3ccc(C)cc3[C@H]2N(C(=O)COc2ccccc2)CCC1=O	/	?	/	-23%	/	/	/	/
COc1ccc(C(=O)N2CCN(C(=O)c3nnn4c3COC(c3ccc(F)cc3)C4)CC2)cc1 (configuration not stated)	-5%	?	i	?	-16%	/	/	/
CCc1ccc(C(=O)N2CCN(C3CCN(CCc4ccccc4)C3=O)CC2)cc1 (configuration not stated)	i	2%	?	-10%	1%	/	/	/
Cc1c(CN2CCOc3c(O)cc(-c4nc5ccccc5s4)cc3C2)cnn1C	/	/	/	/	/	13%	9%	-5%
CCNC(=O)N1CCC(Cc2ccc(C(N)=O)cc2)CC1	-22%	i	i	3%	17%	/	/	/
O=C(Cc1ccc(F)cc1)NC1CCN(Cc2ccc(-c3ccsc3)cc2)C1 (configuration not stated)	-2%	?	/	?	/	/	/	/
CN(Cc1ccco1)C(=O)c1cccc2c1CCN2C(=O)Nc1ccccc1	2%	?	1.3µM*	?	10µM*	?	0.28µM*	0.2µM*
COc1ccc(C(=O)Nc2ccc(-c3nc4ccccc4s3)cc2C)cc1Cl	/	/	/	/	/	10%	8%	-4%
C=CCN(C)C(=O)C[C@@H]1c2nc(NC(=O)c3c(F)cccc3F)sc2C[C@@H]2[C@](C)(CO)[C@H](O)CC[C@]21C	i	i	i	i	4%	/	/	/
CCc1nc(CN2CCOc3c(O)cc(-c4nc(C)cnc4C)cc3C2)no1	i	4%	i	i	1%	/	/	/
CC(=O)N1CCNc2cc(Nc3cccc(N(C)C)c3)ncc2C1	-13%[88.5 µM]	?	2.8µM*	?	-1%[70.6 µM]	31%[49.3 µM]	?	16µM*
CN(C)C(=O)c1ccc(-c2cccc(-c3ccn(CC4CC4)n3)c2)o1	?	?	7.1µM*	?	?	24%	?	7.9µM*
Cc1ccc(C(=O)N2CCC(N3CC4(CCCC4)C3c3ccccc3)CC2)s1 (configuration not stated)	i	?	/	?	/	/	/	/
N#Cc1cccc(-c2c(C(=O)NC3CC3)nc3sccn23)c1	i	i	/	i	/	/	/	/
SMILES	GPT2 inh	HEK cytotox	FLuc inh-1	NIH3T3 tox	NPR1 antag	FLuc SDR no ATP	FLuc SDR ATP	FLuc inh-2
C[C@]1(CO)[C@H]2Cc3sc(NC(=O)c4cccc(F)c4)nc3[C@@H](CC(=O)NCc3ccco3)[C@]2(C)CC[C@H]1O	i	?	i	?	-11%	/	/	/
COc1ccccc1-c1ccc(CN2CCC(N[S+](=O)([O-])c3cccs3)C2)cc1 (configuration not stated)	3%	?	/	?	/	/	/	/
Cc1ccc(CNC(=O)N2CCCC(Cc3noc(-c4ccccc4)n3)C2)cc1 (configuration not stated)	i	28µM*	i	25µM*	4%	/	/	/
COc1ccccc1OC(C)C(=O)Nc1ccc(-c2nc3ccccc3s2)cc1 (configuration not stated)	/	/	/	/	/	15%	13%	-10%
Cc1ccc(-c2ccccc2CN2CCN(C(=O)c3ccccc3Cl)CC2)cc1Cl	-13%	40µM*	/	40µM*	/	/	/	/
CCC1Oc2ccc(NC(=O)c3cccc(F)c3)cc2CN(Cc2ccccc2F)C1=O (configuration not stated)	-22%	35µM*	i	?	-2%	/	/	/
Cc1ccc(-c2cc(C(=O)N3CCC(Cc4nncn4CC4CC4)CC3)c3ccccc3n2)cc1C	i	?	1.6µM*	20µM*	?	12µM*	?	2µM*
Cc1ccc(C(=O)Nc2ccccc2C(=O)O)cc1S(=O)(=O)N1CCCCCC1	/	/	/	/	/	?	?	2.8µM*

Screening data (PubChem BioAssay)
